Measured values: PubChem BioAssay (NCATS)
Results filed as inconclusive are left out. Where a call stands in place of a potency, no number is given. Unmarked numbers belong to inactive results. Activity calls are given as the source filed them. Calls follow the shape of the dose curve; as a rule, active = well fitted curve in the direction sought with a large enough effect; inconclusive = small, poorly fitted or top-dose-only effect, or another doubt; inactive = no such curve, though single readings can be large; an effect the other way counts as inactive or inconclusive.

Columns and labels:
[1] = BET inhibitor-based combinations targeting novel dependencies in MECOM-rearranged (r) AML: SET-2 cell line (AID 2202231); settings: SET-2 AML cells viability, CellTiter-Glo luminescence, 48 h; viability: hits give low values, concentration not given here; also: nearly all actives have a fitted effect of over 35% in size; also: potency is read from the fitted curve at half-maximal effect
Method in brief: (§1)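 Each compound was tested at eleven concentrations on cells seeded at 500/well. After two days' incubation, ATP-based luminescence reported viability; responses relative to DMSO and blank wells yielded AUC and cell-line-centred Z-AUC.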

[2] = BET inhibitor-based combinations targeting novel dependencies in MECOM-rearranged (r) AML: OCI-AML3 cell line (AID 2202232); settings: Potency: OCI-AML3 viability; also: nearly all actives have a fitted effect of over 35% in size; also: potency is read from the fitted curve at half-maximal effect
Method in brief: as §1

[3] = BET inhibitor-based combinations targeting novel dependencies in MECOM-rearranged (r) AML: HNT-34 cell line (AID 2202234); also: nearly all actives have a fitted effect of over 35% in size
Method in brief: (§2)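 First, 500 cells per well were seeded; next, drugs were pinned as 11-point doses; then plates sat 48 hr in the incubator; finally CellTiter-Glo was added and luminescence read, with AUC and Z-AUC computed.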

[4] = BET inhibitor-based combinations targeting novel dependencies in MECOM-rearranged (r) AML: UCSD-AML1 cell line (AID 2202235); also: nearly all actives have a fitted effect of over 40% in size; also: potency is read from the fitted curve at half-maximal effect
Method in brief: as §2

[5] = BET inhibitor-based combinations targeting novel dependencies in MECOM-rearranged (r) AML: AML-191 cell line (AID 2202236; also: nearly all actives have a fitted effect of over 35% in size; also: potency is read from the fitted curve at half-maximal effect)
Method in brief: as §1

[6] = BET inhibitor-based combinations targeting novel dependencies in MECOM-rearranged (r) AML: AML-194 cell line (AID 2202237; also: nearly all actives have a fitted effect of over 40% in size; also: potency is read from the fitted curve at half-maximal effect)
Method in brief: as §1

[7] = BET inhibitor-based combinations targeting novel dependencies in MECOM-rearranged (r) AML: MV-4-11 cell line (AID 2202233); also: potency is read from the fitted curve at half-maximal effect; nearly all actives have a fitted effect of over 45% in size
Method in brief: as §2

Question: For `CC(=O)NCCCS(=O)(=O)O`, which viability [1] is on record?
Answer: The viability was 115%.

Question: And the Potency [2]?
Answer: The Potency was “inactive”.

Question: What about the Potency [3] of the same molecule?
Answer: Its Potency is “inactive”.

Question: What about the Potency [4] of the same molecule?
Answer: Its Potency is “inactive”.

Question: What about the Potency [5] of the same molecule?
Answer: Its Potency is “inactive”.

Question: What about the Potency [6] of the same molecule?
Answer: The Potency was “inactive”.

Question: What does the source list for `CCC(=O)OCC(=O)C1(OC(=O)CC)C(C)CC2C3CCC4=CC(=O)C=CC4(C)C3(F)C(O)CC21C` (stereo not drawn)?
Answer: viability [1]: 109%; Potency [2]: inactive; Potency [4]: inactive; Potency [6]: inactive

Question: What does the source list for `COc1cc2c(NC3CCN(C4CCCCC4)CC3)nc(N3CCCN(C(C)C)CC3)nc2cc1OCCCN1CCCCC1`?
Answer: viability [1]: 109%; Potency [7]: 7.42 µM (active)

Question: Which viability [1] does the source give for `Cc1cc(C)c(S(=O)(=O)N(CCc2cccc(Br)c2)Cc2ccc(-c3cccc(S(C)(=O)=O)c3)cc2)c(C)c1` here?
Answer: The viability was 117%.

Question: And the Potency [2]?
Answer: The Potency was “inactive”.

Question: And the Potency [4]?
Answer: The Potency was “inactive”.

Question: And the Potency [5]?
Answer: The Potency was “inactive”.

Question: And the Potency [6]?
Answer: Its Potency is “inactive”.

Question: Which viability [1] does the source give for `CNC(=O)[C@H](Cc1c[nH]c2ccccc12)NC(=O)[C@@H](CC(=O)NO)CC(C)C` here?
Answer: The viability was 112%.

Question: And the Potency [2]?
Answer: The Potency was “inactive”.

Question: What about the Potency [4] of the same molecule?
Answer: The Potency was “inactive”.

Question: And the Potency [5]?
Answer: The Potency was “inactive”.

Question: And the Potency [6]?
Answer: The Potency was “inactive”.

Question: What does the source list for `CC(C)(c1ccc(OCC(O)CO)cc1)c1ccc(OCC(O)CCl)cc1` (stereo not drawn)?
Answer: viability [1]: 60%; Potency [2]: inactive; Potency [4]: inactive; Potency [5]: inactive; Potency [6]: inactive

Question: Which viability [1] does the source give for `C#C[C@]1(O)CC[C@H]2[C@@H]3[C@H](C)CC4=C(CCC(=O)C4)[C@H]3CC[C@@]21C` here?
Answer: The viability was 111%.

Question: What about the Potency [2] of the same molecule?
Answer: Its Potency is 16.6 µM (active).

Question: And the Potency [4]?
Answer: Its Potency is “inactive”.

Question: What about the Potency [5] of the same molecule?
Answer: The Potency was “inactive”.

Question: What about the Potency [6] of the same molecule?
Answer: The Potency was “inactive”.

Question: With `CC[C@H]1OC(=O)[C@H](C)C(=O)[C@H](C)[C@@H](O[C@H]2O[C@H](C)C[C@H](N(C)C)[C@H]2O)[C@](C)(OC)C[C@@H](C)C(=O)[C@H](C)[C@H]2N(CCCCn3cnc(-c4cccnc4)c3)C(=O)O[C@]12C` as the molecule, how does the viability [1] read?
Answer: Its viability is 101%.

Question: What about the Potency [2] of the same molecule?
Answer: Its Potency is “inactive”.

Question: And the Potency [4]?
Answer: Its Potency is “inactive”.

Question: And the Potency [5]?
Answer: Its Potency is “inactive”.

Question: And the Potency [6]?
Answer: The Potency was “inactive”.

Question: For `CC[C@H](Nc1ncnc2nc[nH]c12)c1oc2ccccc2c(=O)c1-c1cccc(F)c1`, which viability [1] is on record?
Answer: The viability was 93.4%.

Question: And the Potency [7]?
Answer: Its Potency is 6.61 µM (active).

Question: With `C[C@@H](C(=O)Nc1ccc(Cl)cc1)C1CCC(c2ccnc3ccc(F)cc23)CC1` (stereo partly drawn) as the molecule, how does the Potency [1] read?
Answer: The Potency was 16.6 µM (active).

Question: What about the Potency [2] of the same molecule?
Answer: Its Potency is “inactive”.

Question: And the Potency [4]?
Answer: The Potency was “inactive”.

Question: And the Potency [6]?
Answer: Its Potency is “inactive”.

Question: With `COc1cc([C@@H](CC(=O)O)c2ccc(C)c(CN3C[C@@H](C)Oc4ccccc4S3(=O)=O)c2)cc2nnn(C)c12` as the molecule, how does the viability [1] read?
Answer: The viability was 67.3%.

Question: And the Potency [2]?
Answer: Its Potency is “inactive”.

Question: And the Potency [4]?
Answer: Its Potency is “inactive”.

Question: And the Potency [5]?
Answer: The Potency was “inactive”.

Question: And the Potency [6]?
Answer: The Potency was “inactive”.

Question: For `NC(=O)c1cc(F)cc2c1C(=O)N(C1CCN(C3CCC(F)(F)CC3)CC1)C2`, which viability [1] is on record?
Answer: Its viability is 106%.

Question: What about the Potency [2] of the same molecule?
Answer: The Potency was “inactive”.

Question: And the Potency [4]?
Answer: The Potency was “inactive”.

Question: What about the Potency [5] of the same molecule?
Answer: The Potency was “inactive”.

Question: What about the Potency [6] of the same molecule?
Answer: Its Potency is “inactive”.

Question: For `COc1ccc(S(=O)(=O)Nc2cc(-c3csc(C#N)c3)ccc2C)cc1`, which Potency [1] is on record?
Answer: The Potency was 0.209 µM (active).

Question: What about the Potency [2] of the same molecule?
Answer: Its Potency is 0.148 µM (active).

Question: And the Potency [4]?
Answer: Its Potency is 0.148 µM (active).

Question: And the Potency [5]?
Answer: Its Potency is 0.132 µM (active).

Question: What about the Potency [6] of the same molecule?
Answer: Its Potency is 0.332 µM (active).

Question: Which Potency [1] does the source give for `C=CC(=O)Nc1cccc(C)c1Nc1ncc2cc(-c3c(Cl)c(OC)cc(OC)c3Cl)ccc2n1` here?
Answer: Its Potency is 14.8 µM (active).

Question: What about the Potency [2] of the same molecule?
Answer: Its Potency is 10.5 µM (active).

Question: What about the Potency [5] of the same molecule?
Answer: The Potency was 13.2 µM (active).

Question: And the Potency [6]?
Answer: The Potency was 11.8 µM (active).

Question: Which results are given for `C[C@@H](Nc1cc(F)cc(F)c1)c1cc(C(=O)N(C)C)cc2c(=O)cc(N3CCOCC3)oc12`?
Answer: viability [1]: 109%; Potency [2]: 5.9 µM (active); Potency [5]: 23.5 µM (active)

Question: What does the source list for `CN[C@@H](C)C(=O)N[C@@H]1C(=O)N(Cc2c(C)ccc3ccccc23)c2ccc(C#N)cc2N(C(C)=O)[C@H]1C`?
Answer: viability [1]: 102%; Potency [2]: inactive; Potency [6]: inactive

Question: For `CN(Cc1cnc2nc(N)nc(N)c2n1)c1ccc(C(=O)N[C@@H](CCC(=O)O)C(=O)O)cc1`, which Potency [1] is on record?
Answer: Its Potency is 0.0372 µM (active).

Question: What about the Potency [2] of the same molecule?
Answer: The Potency was 0.0468 µM (active).

Question: What about the Potency [4] of the same molecule?
Answer: The Potency was 0.332 µM (active).

Question: What does the source list for `c1ccc2c(Cc3c[nH]c4ccccc34)c[nH]c2c1`?
Answer: viability [1]: 103%; Potency [2]: inactive; Potency [4]: inactive; Potency [6]: inactive

Question: Which results are given for `Nc1nc(N)c2nc(-c3cccc(Cl)c3)c(N)nc2n1`?
Answer: Potency [1]: 0.372 µM (active); Potency [2]: 2.95 µM (active); Potency [5]: 5.25 µM (active)

Question: With `COc1ncc(Nc2ncc(C(C)N3CCN(S(C)(=O)=O)CC3)cc2-c2nc(C)nc(N)n2)cc1F` (stereo not drawn) as the molecule, how does the viability [1] read?
Answer: The viability was 73.4%.

Question: And the Potency [2]?
Answer: The Potency was 0.662 µM (active).

Question: What about the Potency [3] of the same molecule?
Answer: Its Potency is “inactive”.

Question: And the Potency [6]?
Answer: Its Potency is “inactive”.

Question: Which viability [1] does the source give for `COc1ccc(CNC(=O)c2cc(-c3cncc(Cl)c3)cnc2-c2ccccn2)nc1OC` here?
Answer: The viability was 109%.

Question: What about the Potency [2] of the same molecule?
Answer: The Potency was “inactive”.

Question: What about the Potency [4] of the same molecule?
Answer: The Potency was “inactive”.

Question: What about the Potency [5] of the same molecule?
Answer: The Potency was “inactive”.

Question: And the Potency [6]?
Answer: The Potency was “inactive”.

Question: For `C=C1/C(=C\C=C2/CCC[C@]3(C)[C@@H]([C@H](C)CCCC(C)(C)O)CC[C@@H]23)C[C@@H](O)C[C@@H]1O`, which viability [1] is on record?
Answer: The viability was 99.5%.

Question: What about the Potency [2] of the same molecule?
Answer: Its Potency is 20.9 µM (active).

Question: And the Potency [6]?
Answer: The Potency was 23.5 µM (active).

Question: For `CCC[C@H](NC(=O)[C@@H]1[C@H]2CCC[C@H]2CN1C(=O)[C@@H](NC(=O)[C@@H](NC(=O)c1cnccn1)C1CCCCC1)C(C)(C)C)C(=O)C(=O)NC1CC1`, which Potency [1] is on record?
Answer: Its Potency is 0.263 µM (active).

Question: And the Potency [2]?
Answer: The Potency was “inactive”.

Question: And the Potency [6]?
Answer: The Potency was “inactive”.
